Hit rate of the full screen: of about 5,500 compounds, about 2,000 (36%) were called active. About 18% were inconclusive and are not listed. Rule as the data show it: active = normalized growth mostly below about 0.91 (no sharp cut-off); inconclusive = no clear call, values can overlap the other calls; inactive = mostly above about 0.92. Some of the results follow.
Assay: chemical genetic growth profiling, strain panel (AID 1159580);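 also: tested at 20 µM; growth read once vehicle control cultures reached saturation at 30 °C; 1 = growth at the plate median or of vehicle wells; lower values mean less growth of the strain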
Conditions: growth OD

Measured: normalized growth

CCN(CC)CCOc1ccc(/C(=C(\Cl)c2ccccc2)c2ccccc2)cc1
inactive: S. cerevisiae deletion strains, locus YKL009W, strain mrt4, hits give low values 0.917 | S. cerevisiae deletion strains, locus YKL068W, hits give low values 1.01 | S. cerevisiae deletion strains, locus YLR113W, strain HOG1, hits give low values 0.925 | S. cerevisiae deletion strains, locus YLR262C, strain YPT6 (second series), hits give low values 0.933 | S. cerevisiae deletion strains, locus YNL183C, strain NPR1, hits give low values 0.92 | S. cerevisiae deletion strains, locus YNL250W, strain rad50, hits give low values 0.922 | S. cerevisiae deletion strains, locus YNL271C, strain bni1, hits give low values 0.962 | S. cerevisiae deletion strains, locus YNL298W, strain CLA4, hits give low values 0.914 | S. cerevisiae deletion strains, locus YNL322C, strain KRE1 (second series), hits give low values 1.02 | S. cerevisiae deletion strains, locus YOR231W, strain MKK1, hits give low values 0.946 | S. cerevisiae deletion strains, locus YPL256C, strain CLN2, hits give low values 0.939 | S. cerevisiae deletion strains, locus YPR141C, strain kar3, hits give low values 1.03
active: S. cerevisiae deletion strains, locus YKL160W, strain elf1, hits give low values 0.195 | S. cerevisiae deletion strains, locus YKL190W, strain CNB1, hits give low values 0.0469 | S. cerevisiae deletion strains, locus YKR001C, strain vps1, hits give low values 0.0607 | S. cerevisiae deletion strains, locus YKR026C, strain gcn3, hits give low values 0.209 | S. cerevisiae deletion strains, locus YKR091W, strain srl3, hits give low values 0.171 | S. cerevisiae deletion strains, locus YLL001W, strain dnm1, hits give low values 0.108 | S. cerevisiae deletion strains, locus YLL026W, hits give low values 0.0855 | S. cerevisiae deletion strains, locus YLL041C, strain sdh2, hits give low values 0.129 | S. cerevisiae deletion strains, locus YLR027C, strain aat2, hits give low values 0.093 | S. cerevisiae deletion strains, locus YLR039C, strain RIC1, hits give low values 0.099 | S. cerevisiae deletion strains, locus YLR058C, strain SHM2, hits give low values 0.0491 | S. cerevisiae deletion strains, locus YLR102C, strain apc9, hits give low values 0.0621 | S. cerevisiae deletion strains, locus YLR221C, strain rsa3, hits give low values 0.104 | S. cerevisiae deletion strains, locus YLR258W, strain gsy2, hits give low values 0.0916 | S. cerevisiae deletion strains, locus YLR262C, strain YPT6, hits give low values 0.1 | S. cerevisiae deletion strains, locus YLR268W, strain sec22, hits give low values 0.0697 | S. cerevisiae deletion strains, locus YLR320W, strain mms22, hits give low values 0.182 | S. cerevisiae deletion strains, locus YLR330W, strain CHS5, hits give low values 0.0524 | S. cerevisiae deletion strains, locus YLR342W, strain FKS1 (second series), hits give low values 0.066 | S. cerevisiae deletion strains, locus YLR342W, strain FKS1, hits give low values 0.156 | S. cerevisiae deletion strains, locus YLR357W, strain rsc2, hits give low values 0.175 | S. cerevisiae deletion strains, locus YLR370C, strain arc18, hits give low values 0.0727 | S. cerevisiae deletion strains, locus YLR371W, strain rom2, hits give low values 0.0621 | S. cerevisiae deletion strains, locus YLR384C, strain iki3, hits give low values 0.714 | S. cerevisiae deletion strains, locus YLR418C, strain cdc73, hits give low values 0.0928 | S. cerevisiae deletion strains, locus YML016C, strain PPZ1, hits give low values 0.0474 | S. cerevisiae deletion strains, locus YML032C, strain rad52, hits give low values 0.0749 | S. cerevisiae deletion strains, locus YML120C, strain ndi1, hits give low values 0.121 | S. cerevisiae deletion strains, locus YML124C, strain tub3, hits give low values 0.0612 | S. cerevisiae deletion strains, locus YMR058W, strain fet3, hits give low values 0.0872 | S. cerevisiae deletion strains, locus YMR078C, strain ctf18, hits give low values 0.0745 | S. cerevisiae deletion strains, locus YMR125W, strain sto1, hits give low values 0.17 | S. cerevisiae deletion strains, locus YMR129W, hits give low values 0.129 | S. cerevisiae deletion strains, locus YMR205C, strain PFK2, hits give low values 0.145 | S. cerevisiae deletion strains, locus YMR223W, strain ubp8, hits give low values 0.0648 | S. cerevisiae deletion strains, locus YMR231W, strain pep5, hits give low values 0.0748 | S. cerevisiae deletion strains, locus YMR263W, strain SAP30, hits give low values 0.0606 | S. cerevisiae deletion strains, locus YMR307W, strain GAS1, hits give low values 0.123 | S. cerevisiae deletion strains, locus YNL067W, strain RPL9B, hits give low values 0.0497 | S. cerevisiae deletion strains, locus YNL071W, strain lat1, hits give low values 0.14 | S. cerevisiae deletion strains, locus YNL128W, strain TEP1, hits give low values 0.0656 | S. cerevisiae deletion strains, locus YNL209W, strain ssb2, hits give low values 0.126 | S. cerevisiae deletion strains, locus YNL233W, strain BNI4, hits give low values 0.057 | S. cerevisiae deletion strains, locus YNL248C, strain rpa49, hits give low values 0.191 | S. cerevisiae deletion strains, locus YNL307C, strain MCK1, hits give low values 0.0652 | S. cerevisiae deletion strains, locus YNL322C, strain KRE1, hits give low values 0.0484 | S. cerevisiae deletion strains, locus YNR049C, strain mso1, hits give low values 0.0907 | S. cerevisiae deletion strains, locus YNR052C, strain pop2, hits give low values 0.0587 | S. cerevisiae deletion strains, locus YOL006C, strain TOP1, hits give low values 0.117 | S. cerevisiae deletion strains, locus YOL147C, strain pex11, hits give low values 0.0607 | S. cerevisiae deletion strains, locus YOR001W, strain rrp6, hits give low values 0.337 | S. cerevisiae deletion strains, locus YOR061W, strain CKA2, hits give low values 0.0462 | S. cerevisiae deletion strains, locus YOR069W, strain VPS5, hits give low values 0.0488 | S. cerevisiae deletion strains, locus YOR070C, strain gyp1, hits give low values 0.0639 | S. cerevisiae deletion strains, locus YOR080W, strain dia2, hits give low values 0.289 | S. cerevisiae deletion strains, locus YOR083W, strain WHI5, hits give low values 0.102 | S. cerevisiae deletion strains, locus YOR106W, strain vam3, hits give low values 0.0804 | S. cerevisiae deletion strains, locus YOR136W, strain idh2, hits give low values 0.0748 | S. cerevisiae deletion strains, locus YOR144C, strain elg1, hits give low values 0.0617 | S. cerevisiae deletion strains, locus YOR184W, strain ser1, hits give low values 0.0757 | S. cerevisiae deletion strains, locus YOR265W, strain rbl2, hits give low values 0.0762 | S. cerevisiae deletion strains, locus YOR270C, strain vph1, hits give low values 0.0899 | S. cerevisiae deletion strains, locus YOR290C, strain snf2, hits give low values 0.112 | S. cerevisiae deletion strains, locus YOR316C, strain cot1, hits give low values 0.0599 | S. cerevisiae deletion strains, locus YPL051W, strain arl3, hits give low values 0.303 | S. cerevisiae deletion strains, locus YPL055C, strain LGE1, hits give low values 0.0709 | S. cerevisiae deletion strains, locus YPL078C, strain atp4, hits give low values 0.232 | S. cerevisiae deletion strains, locus YPL106C, strain sse1, hits give low values 0.136 | S. cerevisiae deletion strains, locus YPL240C, strain hsp82, hits give low values 0.0981 | S. cerevisiae deletion strains, locus YPL241C, strain CIN2, hits give low values 0.0508 | S. cerevisiae deletion strains, locus YPR119W, strain clb2, hits give low values 0.067 | S. cerevisiae deletion strains, locus YPR163C, strain tif3, hits give low values 0.0698 | S. cerevisiae deletion strains, locus YPR167C, strain met16, hits give low values 0.0645 | S. cerevisiae deletion strains, strain wtn01, hits give low values 0.0644 | S. cerevisiae strains, strain wild type, hits give low values 0.0486

From PubChem BioAssay AID1159580 (chemical genetic matrix, 2015)
